# SW480 rereplic = A quantitative high throughput screen for small molecules that induce DNA re-replication in SW480 colon adenocarcinoma cells | Potency, µM (titrated, usually from 46.1 µM), inactives show top-dose re-replication activation, usual class: activators | 340,000 tested, 1.8% active | SW480 DNA re-replication, Hoechst DNA content imaging, 48 h; further: potency means the concentration at half of the fitted maximal effect; % of control where 0% means no effect; nearly all actives have a fitted effect of over 55% in size
#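 Hoechst fluorescence of nuclei (405 nm excitation, 500-530 nm emission) measured by plate-scanning imager after 48 hr compound exposure at 37 C; re-replication scored as increased number of nuclei with elevated intensity.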
# MCF10A rerep = A quantitative high throughput screen for small molecules that induce DNA re-replication in MCF 10a normal breast cells; MCF 10A DNA re-replication, Hoechst nuclear intensity, 48 h; Potency, µM (highest dose often 46.1 µM), inactives show at the top dose activity, positive = re-replication, actives largely listed as activators; 350,000 tested, 2.9% active; further: potency means the concentration at half of the fitted maximal effect; % of control where 0% means no effect; nearly all actives have a fitted effect of over 50% in size
# D3 antag = qHTS of D3 Dopamine Receptor Antagonist: qHTS; max response, negative = inhibition, %; D3R cells, DiscoveRx beta-arrestin luminescence, antagonist mode; hits give low values; 360,000 tested, 2.5% active; in the data active means max response below about -50%; inconclusive means no clear call, values can overlap the other calls; further: on the % scale 0 is the no-effect control and ±100 the full control effect
# Target sequence (P35462 whole entry, looked up): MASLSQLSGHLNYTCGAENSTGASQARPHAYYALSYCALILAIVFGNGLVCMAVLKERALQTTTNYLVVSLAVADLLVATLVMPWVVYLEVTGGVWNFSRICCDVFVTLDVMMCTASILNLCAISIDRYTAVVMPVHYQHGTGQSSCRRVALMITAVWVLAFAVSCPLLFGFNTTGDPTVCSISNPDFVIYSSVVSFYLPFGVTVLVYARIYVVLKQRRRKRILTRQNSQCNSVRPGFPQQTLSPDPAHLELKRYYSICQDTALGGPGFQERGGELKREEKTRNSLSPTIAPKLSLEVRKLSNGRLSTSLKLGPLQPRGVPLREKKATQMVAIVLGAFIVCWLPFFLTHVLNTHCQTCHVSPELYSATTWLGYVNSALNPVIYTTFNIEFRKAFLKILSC
#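 Cells expressing the human receptor were seeded at 1500 cells/well, incubated overnight at 37 degrees C in 5% CO2, then exposed to library compounds with dopamine controls for 90 minutes at 37 degrees C before luminescent detection.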
# KB-3-1 cytotox = qHTS assay for MDR1-selective chemotherapeutics: Primary screen using the parental adenocarcinoma cell KB-3-1 | KB-3-1 viability, CellTiter-Glo ATP luminescence, 72 h | Potency, µM (doses to about 46.1 µM), most hits filed as cytotoxic | 400,000 tested, 1.4% active | AID 1347075, 2019; further: potency means the concentration at half of the fitted maximal effect; on the % scale 0 is the no-effect control and ±100 the full control effect; nearly all actives have a fitted effect of over 60% in size
#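 Parental KB-3-1 adenocarcinoma cells in phenol-red-free DMEM with 10% FBS were pin-treated with compounds at several concentrations, incubated 72 h at 37 °C, and viability read by CellTiter-Glo luminescence; concentration-effect curves were fitted after normalization.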
# KB-V1 MDR tox = qHTS assay for MDR1-selective chemotherapeutics: Primary screen using the drug-selected MDR subline cells KB-V1; Potency, µM (highest dose often 46.1 µM), most hits filed as cytotoxic; 400,000 tested, 3.4% active; KB-V1 MDR cells viability, CellTiter-Glo, 72 h; AID 1347076, 2019; further: potency means the concentration at half of the fitted maximal effect; on the % scale 0 is the no-effect control and ±100 the full control effect; nearly all actives have a fitted effect of over 60% in size
#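 Drug-selected KB-V1 cells, grown in DMEM lacking phenol red with 10% FBS, receive compound titrations; after three days at 37 degrees C, surviving cell ATP is quantified by CellTiter-Glo luminescence and responses normalized and curve-fitted.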
# DRD3 agonist = qHTS of D3 Dopamine Receptor Agonist: qHTS; 410,000 tested, 0.58% active; max activation, %; D3R DiscoveRx beta-arrestin cells, luminescence, 90 min; D(3) dopamine receptor (Homo sapiens), P35462; in the data active means max activation above about 30%; further: 0% is about no effect
#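 Agonist mode: compounds and dopamine controls were applied to plated cells for 90 min at 37 degrees C after an overnight attachment at 1500 cells/well. Luminescent read-out followed 30 - 60 minutes at room temperature with DiscoveRx detection reagent.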
# Numbers without * were called inactive; i = inactive; ? = inconclusive; / = no result shown. Rows were chosen to be rich in hits. Some 8.9% of all compounds tested hit in one or more screens of this group. Unless noted, the call rests on the fitted dose curve; in most records, active means well fitted curve in the direction sought with a large enough effect; inconclusive means small, poorly fitted or top-dose-only effect, or another doubt; inactive means no such curve, though single readings can be large; an effect the other way counts as inactive or inconclusive.
SMILES,SW480 rereplic,MCF10A rerep,D3 antag,KB-3-1 cytotox,KB-V1 MDR tox,DRD3 agonist
CCOC(=O)c1c(/N=C/N(C)C)sc(/C=N/Nc2ccccc2)c1-c1ccccc1Cl,18µM*,15µM*,29,i,i,-15
O=C(CC(=O)NCCc1ccccc1)NCCc1ccccc1,-8%,6%,2,i,i,2
COc1ccc(N2CCN(c3ncnc4scc(-c5ccc(F)cc5)c34)CC2)cc1,?,?,11,?,?,2
CCOC(=O)C1CCN(C(=O)CN(Cc2ccc(Cl)cc2)S(C)(=O)=O)CC1,-7%,-1%,-56*,i,?,-8
COc1ccccc1CCNC(=O)c1cccn1-c1nnc(N2CCCC2)s1,/,/,/,i,i,2
COc1cc(C(=O)O/N=C2/C=CC(=O)C(C)=C2C)cc(OC)c1OC,16µM*,23µM*,-24,?,?,6
O=C(NCCCN1CCOCC1)c1ccc2c(c1)N(Cc1cccc(Cl)c1)C(=O)c1ccccc1S2=O (stereo not drawn),4%,?,-6,i,i,-2
CCOc1ccc(NC(=O)CN2C(=O)CSc3ccc(S(=O)(=O)N4CCOCC4)cc32)cc1,-5%,-1%,1,i,?,0
Cc1cc(C(=O)COC(=O)c2ccc(O)cc2O)c(C)n1-c1ccccc1,-5%,?,6,?,16µM*,18
COc1cccc(/C=N/NC(=O)c2cc3cc([N+](=O)[O-])ccc3s2)c1O,1.8µM*,?,-14,?,?,8
COC(=O)C1=CN(CCCN2CCCC2=O)C=C(C(=O)OC)C1c1ccccc1C(F)(F)F,18µM*,13µM*,9,i,i,6
CC(N=Cc1cccc(O)c1O)c1ccccc1 (stereo not drawn),8.2µM*,?,-18,i,i,-3
COc1ccc(NC(=O)Cn2nnc(-c3ccccc3NS(=O)(=O)c3ccc(OC)cc3)n2)cc1,14%,?,0,?,?,2
CC1C(=O)N(Cc2cn(CC3CCCCC3)nn2)CCS(=O)(=O)N1Cc1ccc(-c2ccc(Cl)cc2)cc1 (stereo not drawn),/,/,20,?,18µM*,4
CC1=NN(c2ccccc2)C(=O)C1C(=O)C(=O)Nc1ccc(F)cc1 (stereo not drawn),2%,7%,-5,i,i,3
COc1ccccc1-c1nnc(NC(C)=O)s1,-4%,-3%,-88*,i,i,-5
CC1C/C(=C/c2cccn2C)C(=O)/C(=C/c2cccn2C)C1 (stereo not drawn),?,4.6µM*,6,i,i,0
FC(F)Sc1ccc(NC(=S)NCc2ccccc2)cc1,18%,?,-1,i,?,-5
O=C(O)c1ccc(NC2=Nc3cccc4cccc2c34)cc1,?,-2%,-6,?,15µM*,1
COc1cc(C2=NOC(C(=O)NCc3ccco3)C2)cc(OC)c1OC (stereo not drawn),?,?,3,i,2.9µM*,2
CCCC(=O)OCc1cnc(C)c2oc(=O)c(C(=O)Nc3ccccc3)cc12,/,/,/,i,i,-15
COc1ccc(-c2noc(CSc3nnc(C)n3-c3cccc(C)c3)n2)cc1,/,/,/,i,i,-4
COc1ccc(C(=O)Nc2nnc(SCc3cc(=O)c4cccc(F)c4[nH]3)s2)cc1,/,/,/,/,/,-1
COc1ccc(N[C@@H]2CCN3C(=O)c4ccccc4[C@@H]3C[C@H]2O)cc1,-4%,-3%,29,i,i,9
O=C(O)c1ccc2nc(-c3cc4cc(Cl)ccc4oc3=O)[nH]c2c1,/,/,/,i,i,1
SMILES,SW480 rereplic,MCF10A rerep,D3 antag,KB-3-1 cytotox,KB-V1 MDR tox,DRD3 agonist
CCC1CSC(Nc2ccc(C(=O)/C=C/c3ccc(Oc4ccccc4)cc3)cc2)=N1 (stereo not drawn),?,?,-10,?,18µM*,-5
CCOc1ccc(C(=O)Nc2ccc(S(=O)(=O)N3C[C@@H]4C[C@@H](C3)c3cccc(=O)n3C4)cc2)cc1,?,?,-16,i,i,-17
COc1cc(/C=C/C(=O)OCC(=O)NCc2ccco2)ccc1O,23%,?,9,23µM*,?,-3
O=c1cc(-c2ccccc2)nc(SCc2ccc(F)cc2)[nH]1,-5%,-3%,-8,i,i,1
O=C(/C=C/c1ccccc1)N1CCN(CC(O)COc2ccccc2)CC1 (stereo not drawn),-3%,1%,-71*,i,i,-10
O=C1CC(N(Cc2cccs2)C(=O)Nc2ccccc2)C(=O)N1c1ccc(Cl)cc1 (stereo not drawn),?,16%,-4,i,18µM*,4
O=C(C[n+]1cccc(CNC(=O)c2ccc(OC(F)F)cc2)c1)c1ccccc1,11%,-3%,-10,i,i,-9
COC(=O)[C@]1(Sc2ccc(C)cc2)CC(=O)N[C@@H]1c1ccco1,/,/,-69*,i,i,-8
N#CC1=C(N)Oc2cc(N)ccc2C1c1ccc(F)cc1 (stereo not drawn),?,?,4,?,i,-2
Cc1ccc(C(=O)NS(=O)(=O)c2ccccc2)cc1,31%,?,3,i,i,-4
COc1cc(-c2cc(NC(C)=O)c3ncc(-c4ccc(C(C)=O)cc4)n3c2)cc(OC)c1OC,/,/,7,?,23µM*,6
COc1cccc(OC)c1OCCNCC1COc2ccccc2O1 (stereo not drawn),?,4%,-94*,i,?,-84
CCn1c([N+](=O)[O-])nc2c1c(=O)[nH]c(=O)n2C,8.2µM*,5.8µM*,-27,?,?,-3
C#CCNC(=O)C1=C[C@@H](c2cn(C(C)=O)c3ccccc23)C[C@@H](OCc2ccc(CO)cc2)O1,?,5%,11,i,?,8
O=C(N/N=C/c1cccc([N+](=O)[O-])c1)c1cc(-c2ccc3c(c2)OCO3)n[nH]1,-122%,12µM*,4,i,i,-5

# Screening results as filed in PubChem.
